Measurements from PubChem BioAssay (NCATS).
Records with an inconclusive call do not appear. Activity calls are given as the source filed them. Calls follow the shape of the dose curve; as a rule, active = well fitted inhibition curve with a large enough effect; inconclusive = small, poorly fitted or top-dose-only effect; inactive = flat fitted curve, though single readings scatter.

Key:
Test in all cases: qHTS profiling for inhibitors of Plasmodium falciparum proliferation (AID 504749); also: nearly all actives have a fitted effect of over 60% in size
Settings in all cases: P. falciparum in erythrocytes, SYBR Green DNA, 72 h; series mostly up to 28.7 µM
AS120 = test system: AS120
Procedure, shortened: (§1)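 SYBR Green fluorescence of parasite DNA, read after lysis and overnight dark incubation, measured growth over 72 h in erythrocyte culture at 0.3% parasitemia and 2.5% hematocrit. Data normalised to DMSO and 0.29 uM artemisinin, with plate-drift correction.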

ATS189 = test system: ATS189
Procedure, shortened: as §1

ATS95 = test system: ATS95
Procedure, shortened: as §1

C2A = test system: C2A
Procedure, shortened: as §1

CP185 = test system: CP185
Procedure, shortened: as §1

CP191 = test system: CP191
Procedure, shortened: as §1

CP192 = test system: CP192
Procedure, shortened: as §1

CP194 = test system: CP194
Procedure, shortened: as §1

CP201 = test system: CP201
Procedure, shortened: as §1

CP203 = test system: CP203
Procedure, shortened: as §1

CP211 = test system: CP211
Procedure, shortened: as §1

CP215 = test system: CP215
Procedure, shortened: as §1

CP217 = test system: CP217
Procedure, shortened: as §1

CP237 = test system: CP237
Procedure, shortened: as §1

CP238 = test system: CP238
Procedure, shortened: as §1

CP247 = test system: CP247
Procedure, shortened: as §1

CP250 = test system: CP250
Procedure, shortened: as §1

CP252 = test system: CP252
Procedure, shortened: as §1

CP256 = test system: CP256
Procedure, shortened: as §1

CP260 = test system: CP260
Procedure, shortened: as §1

Measured: Potency
Potency is read from the fitted curve at half-maximal effect.

Cc1cccc(Nc2ccncc2S(=O)(=O)NC(=O)NC(C)C)c1
inactive: all assays above

CN1CCN(c2c(F)cc3c(=O)c(C(=O)O)cn(CCF)c3c2F)CC1
inactive: all assays above

O=c1cc(O)c(Cl)c[nH]1
inactive: all assays above

CN(C)CCc1c[nH]c2ccc(CS(=O)(=O)N3CCCC3)cc12
inactive: all assays above

Nc1ccc(S(=O)(=O)Nc2ccccn2)cc1
not listed: ATS95
inactive: all other assays above

COc1ccc(-c2ccc3cc(C(=O)O)ccc3c2)cc1C12CC3CC(CC(C3)C1)C2
not listed: ATS95
inactive: all other assays above

CNNCc1ccc(C(=O)NC(C)C)cc1
not listed: CP191 | CP201
inactive: all other assays above

COc1cc2c(Nc3ccc(Br)cc3F)ncnc2cc1OCC1CCN(C)CC1
active: AS120 3.16 µM | ATS189 5.01 µM | ATS95 3.55 µM | C2A 3.16 µM | CP185 3.55 µM | CP191 3.16 µM | CP217 0.447 µM | CP237 3.98 µM | CP238 6.31 µM | CP247 1 µM | CP250 1.41 µM | CP252 1.12 µM | CP256 3.16 µM | CP260 3.55 µM
inactive: CP211

O=C(O)c1cn(C2CC2)c2cc(N3CCNCC3)c(F)cc2c1=O
inactive: ATS189 | C2A | CP191 | CP217 | CP247

O=c1oc2c(O)c(O)cc3c(=O)oc4c(O)c(O)cc1c4c23
inactive: CP185 | CP191 | CP203
active: AS120 1.41 µM | CP237 2 µM | CP260 1.41 µM

CCCCCCNC(=O)n1cc(F)c(=O)[nH]c1=O
active: C2A 12.6 µM | CP211 16.9 µM

C1CCC(C(CC2CCCCN2)C2CCCCC2)CC1 (stereo not given)
active: AS120 7.94 µM | ATS189 11.2 µM | ATS95 11.2 µM | C2A 11.2 µM | CP185 10 µM | CP191 11.2 µM | CP194 15.1 µM | CP217 10 µM | CP237 7.94 µM | CP247 11.2 µM | CP250 12.6 µM | CP252 11.2 µM | CP256 10 µM | CP260 8.91 µM

CN1CCCC(n2nc(Cc3ccc(Cl)cc3)c3ccccc3c2=O)CC1 (stereo not given)
inactive: CP185 | CP192 | CP194 | CP211 | CP238 | CP250 | CP252 | CP256

CCOC(=O)c1ccc(OC(=O)CCCCCN=C(N)N)cc1
not listed: ATS189 | CP191 | CP260
inactive: all other assays above

CNCC[C@H](Oc1cccc2ccccc12)c1cccs1
active: AS120 11.2 µM | ATS95 7.94 µM | CP191 11.2 µM | CP237 10 µM | CP260 8.91 µM
inactive: CP201 | CP211

CNC(=O)c1cc(Oc2ccc(NC(=O)Nc3ccc(Cl)c(C(F)(F)F)c3)cc2)ccn1
active: AS120 10 µM | CP192 10.7 µM | CP194 10.7 µM | CP211 12 µM | CP215 15.1 µM | CP237 11.2 µM | CP238 10 µM | CP247 10 µM | CP250 10 µM

CC(N)C12CC3CC(CC(C3)C1)C2 (stereo not given)
active: CP203 12 µM | CP237 5.62 µM
inactive: C2A | CP191 | CP201 | CP217 | CP250 | CP252 | CP256

CCn1cc(C(=O)O)c(=O)c2cc(F)c(N3CCNCC3)nc21
not listed: AS120 | CP237 | CP252 | CP256 | CP260
inactive: all other assays above

COc1cc([C@@H]2c3cc4c(cc3[C@H](O)[C@H]3COC(=O)[C@H]23)OCO4)cc(OC)c1OC
active: AS120 5.01 µM | ATS189 3.55 µM | ATS95 8.91 µM | CP191 3.55 µM | CP203 12 µM | CP215 13.5 µM | CP237 3.16 µM | CP247 10 µM | CP250 8.91 µM | CP256 8.91 µM | CP260 2.82 µM

CCn1cc(C(=O)O)c(=O)c2cc(F)c(N3CCN(C)CC3)cc21
inactive: CP192 | CP194 | CP201 | CP238

Oc1c(Cl)cc(Cl)c2cccnc12
inactive: CP192 | CP201
active: AS120 11.2 µM | ATS189 8.91 µM | ATS95 7.94 µM | CP185 11.2 µM | CP191 11.2 µM | CP217 8.91 µM | CP237 10 µM | CP247 8.91 µM | CP250 12.6 µM

CN(Cc1cc(Br)cc(Br)c1N)C1CCCCC1
not listed: ATS95 | CP237 | CP238 | CP260
inactive: all other assays above

CCn1cc(C(=O)O)c(=O)c2cc(F)c(N3CCNCC3)cc21
not listed: CP185 | CP194 | CP211 | CP237 | CP252 | CP256 | CP260
inactive: all other assays above

CCCCOc1ccc(CC(=O)NO)cc1
active: AS120 3.55 µM | ATS95 3.55 µM | C2A 1.58 µM | CP185 3.98 µM | CP191 2.24 µM | CP192 4.05 µM | CP203 3.61 µM | CP211 2.56 µM | CP237 4.47 µM | CP247 4.47 µM | CP250 2.24 µM | CP252 3.98 µM | CP256 1.41 µM | CP260 2.82 µM

CCOC(=O)c1ccc(C#Cc2ccc3c(c2)C(C)(C)CCS3)nc1
inactive: AS120 | ATS95 | CP192 | CP194 | CP201 | CP203 | CP215 | CP217 | CP237 | CP238 | CP252

Cc1oc(=O)oc1CN1CCN(c2cc3c(cc2F)c(=O)c(C(=O)O)c2n3C(C)S2)CC1 (stereo not given)
active: AS120 11.2 µM | ATS189 8.91 µM | ATS95 12.6 µM | C2A 10 µM | CP185 10 µM | CP191 12.6 µM | CP217 11.2 µM | CP237 10 µM | CP238 6.31 µM | CP247 8.91 µM | CP250 8.91 µM | CP252 7.94 µM | CP256 8.91 µM | CP260 6.31 µM

C[C@@H](NCCCc1cccc(C(F)(F)F)c1)c1cccc2ccccc12
active: AS120 3.98 µM | ATS189 7.08 µM | ATS95 7.08 µM | C2A 8.91 µM | CP185 11.2 µM | CP194 13.5 µM | CP201 15.1 µM | CP203 10.7 µM | CP211 13.5 µM | CP215 10.7 µM | CP217 7.94 µM | CP237 3.55 µM | CP238 11.2 µM | CP247 10 µM | CP252 8.91 µM | CP260 4.47 µM

Nc1[nH]c(=O)ncc1F
not listed: C2A
inactive: all other assays above

CC(C)(C)C(=O)OCOP(=O)(COCCn1cnc2c(N)ncnc21)OCOC(=O)C(C)(C)C
inactive: CP194 | CP201 | CP211 | CP247

CCOC(=O)[C@H](CCc1ccccc1)N[C@H]1CS[C@H](c2cccs2)CN(CC(=O)O)C1=O
not listed: AS120 | CP217
inactive: all other assays above

CC1=CC(=O)c2ccccc2C1=O
not listed: C2A | CP237 | CP247 | CP250 | CP260
inactive: all other assays above

N[C@@H](Cc1ccc(O)c(O)c1)C(=O)O
inactive: CP192 | CP194 | CP201 | CP203 | CP211 | CP215

CCCc1nc(C)c2c(=O)[nH]c(-c3cc(S(=O)(=O)N4CCN(CC)CC4)ccc3OCC)nn12
not listed: AS120 | CP237 | CP260
inactive: all other assays above

COc1cccc(N(C)C(=S)Oc2ccc3c(c2)CCCC3)n1
not listed: AS120 | CP191 | CP194 | CP201 | CP203 | CP215 | CP260
inactive: all other assays above
